Rows were chosen to be rich in hits. Some 21% of all compounds tested hit in one or more screens of this group.
Pf growth 48h: P. falciparum growth inhibition at 48 hours (one generation); P. falciparum luciferase growth in erythrocytes, 48 h; Potency, µM (highest dose often 28.7 µM), for inactives: at the top dose activity change, negative = inhibition, hits mostly inhibitors; 310,000 compounds, 5.9% hits; note: potency is the fitted concentration of half-maximal effect; % is set by controls: 0 for no effect and ±100 for the full control effect
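Growth was read as firefly luciferase luminescence after a 48 h, 37 C, 5% CO2 exposure of compounds to reporter-bearing P. falciparum cultures (0.1% parasitemia, 2% hematocrit final) in Albumax-supplemented RPMI 1640.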
Pf growth 96h: P. falciparum growth inhibition at 96 hours; Potency, µM (titrated, usually from 28.7 µM), without a hit: at the highest dose activity change, negative = inhibition, hits mostly inhibitors; 320,000 compounds, 6.9% hits; P. falciparum luciferase reporter growth, 96 h; note: potency is the fitted concentration of half-maximal effect; % is set by controls: 0 for no effect and ±100 for the full control effect
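Luminescence readout: decreased luciferase signal marks inhibited growth of reporter-expressing P. falciparum in infected red cells (2% hematocrit, 0.05% parasitemia final), exposed to compound two generations (96 h, 37 C, 5% CO2).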
Shiga inhibitor: inhibitors of Shiga toxin in Vero cells | Vero cells, Shiga toxin protein synthesis inhibition reporter | inhibition, % at 38.7 µM | 290,000 compounds, 9.2% hits | AID 2315; in the data active = inhibition mostly above about 28%, no sharp cut-off; inactive = mostly below about 43%; note: 0% is about no effect
CHX counter: affects cycloheximide protein synthesis inhibition readout, counter-screen. cell reporter, cycloheximide protein synthesis inhibition counterscreen. max response, %. 300,000 compounds, 12% hits; in the data active = max response mostly above about 13%, no sharp cut-off; inactive = mostly below about 14%; note: read at 38.3 µM for the half of the compounds with a filed dose; 0% is about no effect
* hit, by the source's call; ? = inconclusive; . = no result shown; [ ] = dose if it differs, or a comment. Unless noted, calls come from the whole dose curve; as a rule, active = well fitted inhibition curve with a large enough effect; inconclusive = small, poorly fitted or top-dose-only effect, or another doubt; inactive = no such curve, though single readings can be large or run the other way.

SMILES	Pf growth 48h	Pf growth 96h	Shiga inhibitor	CHX counter
Cc1cc(N)n2nc(C)c(-c3ccccc3)c2n1	?	82%	21	13*
CS(=O)(=O)c1cccc(-c2csc(N3CCC(C(N)=O)CC3)n2)c1	?	0%	.	.
COc1ccc(CCNS(=O)(=O)c2ccc(-n3cnnn3)cc2)cc1OC	-5%	5%	-4	-4
CCOC(=O)c1cc(-c2ccccc2)nc2c1c(C)nn2-c1ccccn1	?	.	19	10
COc1ccc(NCc2nnc(SCC(=O)NCc3ccccc3)n2-c2ccccc2OC)cc1	?	-101%	-1	5
S=c1[nH]nc(COc2ccccc2)n1/N=C/c1c(Cl)cccc1Cl	.	26%	-10	-2
Cn1c(C(=O)N2CCN(c3ncccn3)CC2)cc2c(=O)n(C)c3ccccc3c21	.	10µM*	-5	-2
NC(=O)NC(=O)CN1c2cccc3cccc(c23)S1(=O)=O	12%	12%	-8	-7
O=C(CSc1nc2ccccc2s1)N1c2ccccc2Sc2ccc(Cl)cc21	?	5.9µM*	-3	-3
CCOc1ccc(NC(=O)Cn2c(=O)n(CCCC(=O)NC3CCN(Cc4ccccc4)CC3)c(=O)c3ccccc32)cc1	5.2µM*	-22%	-4	-3
Cc1ccc(N(CC(=O)N2CCCC2)S(C)(=O)=O)cc1C	-17%	7.4µM*	-7	-2
COc1ccc(CN2CCNC(=O)C2CC(=O)NCCC2=CCCCC2)c(F)c1 (stereo unspecified)	3%	?	-23	-4
OC(c1ccccc1)(C1CCCCC1)C(CN1CCOCC1)c1ccccc1 (stereo unspecified)	2.9µM*	2%	-5	-4
COc1ccccc1CNC(=O)CCc1nnc2ccc(NCCCN3CCCC3=O)nn12	-2%	12%	-7	-4
Cc1ccc(-c2nc(N)s[n+]2-c2ccccc2)cc1	53%	-21%	91*	81*
COc1cc(NC(=O)c2ccc3c(c2)OCCO3)ccc1NC(=O)c1cccs1	25%	-22%	73	22*
CCCCCn1cnc2c(sc3nc4c(cc32)CSC(C)(C)C4)c1=O	89%	160%	150*	61*
Cc1cc(NC(=O)Nc2ccc(N(C)C)cc2)c2cc(F)cc(F)c2n1	.	.	34*	28*
COc1ccc(-c2c3c(=O)n(C)c(=O)n(C)c3cn2Cc2cccnc2)cc1	6%	?	126*	17*
CC(=O)N1CCN(C(=S)NC(=O)c2c(-c3ccccc3Cl)noc2C)CC1	8%	?	15	-1
COc1cnc(-c2ccccn2)nc1Oc1ccccc1Cl	7.4µM*	2.6µM*	34	30*
CN1CCN(C(=O)COc2ccc3ccccc3c2)CC1	59%	16%	31*	14*
Cc1cccc(N2CCN(Cc3nc(-c4ccc(F)cc4F)oc3C)CC2)n1	0%	10µM*	21	2
FC(F)(F)c1cc(-c2ccc(Cl)cc2)nc(NCc2cccnc2)n1	3.7µM*	.	-25	-4
Cc1nn(-c2ccccc2)c(Cl)c1/C=N/Nc1nc2ccccc2[nH]1	0.74µM*	0.74µM*	146*	39*
SMILES	Pf growth 48h	Pf growth 96h	Shiga inhibitor	CHX counter
CCCCOC(=O)Nc1cccc(C(C)=O)c1	56%	0%	72*	23*
COc1cccc2cc(C(=O)OCc3ccccc3)c(=O)oc12	-9%	?	49*	54*
Cc1ccn2c(Nc3ccc4c(c3)OCO4)c(-c3ccccn3)nc2c1	12µM*	?	39*	77*
CCSc1nn2c(=O)c3ccccc3nc2s1	.	73%	85*	48*
CC1CN(C(=S)Nc2cccc(Cl)c2Cl)CC(C)O1 (stereo unspecified)	17%	-14%	12	-3
O=C(COc1cccc(Oc2ccccc2)c1)Nc1ncccn1	13%	15%	29*	14*
COc1cc(C2NC(=S)NC3=C2CCc2ccccc23)cc(OC)c1OC (stereo unspecified)	?	?	-17	-1
CCOc1ccc(C2C=C(c3ccccc3)Nc3nnnn32)cc1 (stereo unspecified)	43%	-68%	131*	58*
COc1ccc(S(N)(=O)=O)cc1C(=O)NCC1(N2CCCCC2)CCCCC1	.	?	-5	-2
NNC(=S)Nc1cccc(-c2n[nH]c(=S)o2)c1	-9%	6%	-8	1
COc1ccc2nc(NC(=O)CCc3ccc(OC)c(OC)c3)sc2c1	?	12µM*	30	30*
COc1ccc(OCc2ccc(C(=O)O)cc2)cc1	119%	65%[5.75 µM]	60	18*
COc1ccc(C(CNC(=O)c2cccc(S(=O)(=O)NCc3ccccc3)c2)N(C)C)cc1 (stereo unspecified)	?	0%	-5	-3
